# High-throughput results deposited in PubChem by several laboratories.
# This is a sample that favours compounds with a hit; in the whole collection about 27% have one here.
# CYP2C19 inh = inhibitors of human CYP2C19; AID 778; inhibition, % at 5 µM; P33261; 96,000 tested, 21% active; CYP2C19 Supersomes, luciferin-H EGE luminescence, 30 min;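 active means CYP2C19 inhibition above a set limit at 5 µM in the primary screen, cut at about 50% in these data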;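 further: plate controls were negative control wells for no effect and 2.5 mM tranylcypromine positive control for full effect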
# CYP2C19 act = increases human CYP2C19 enzyme activity. recombinant CYP2C19, luciferin-H EGE luminescence; active compounds read high; 0 = fully inhibited enzyme, 1 = untreated enzyme. AID 1025. activation factor at 5 µM. 96,000 tested, under 10 active. P33261;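 active means activation factor of at least 2 at 5 µM in the primary screen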;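 further: 0 = wells with 2.5 mM tranylcypromine and 1 = vehicle-only wells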
# Cav32 inh = blocks human Cav3.2 T-type calcium channel; Cav3.2-expressing cells, Fluo-4 calcium fluorescence FDSS; active compounds read low; 100,000 tested, 4% active; O95180; B-score at 10 µM; AID 449739;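 active means single-dose well whose peak fluorescence ratio is a statistical outlier from its plate by either plate-standardised score or position-corrected B-score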
# Target sequence (O95180 whole entry, looked up): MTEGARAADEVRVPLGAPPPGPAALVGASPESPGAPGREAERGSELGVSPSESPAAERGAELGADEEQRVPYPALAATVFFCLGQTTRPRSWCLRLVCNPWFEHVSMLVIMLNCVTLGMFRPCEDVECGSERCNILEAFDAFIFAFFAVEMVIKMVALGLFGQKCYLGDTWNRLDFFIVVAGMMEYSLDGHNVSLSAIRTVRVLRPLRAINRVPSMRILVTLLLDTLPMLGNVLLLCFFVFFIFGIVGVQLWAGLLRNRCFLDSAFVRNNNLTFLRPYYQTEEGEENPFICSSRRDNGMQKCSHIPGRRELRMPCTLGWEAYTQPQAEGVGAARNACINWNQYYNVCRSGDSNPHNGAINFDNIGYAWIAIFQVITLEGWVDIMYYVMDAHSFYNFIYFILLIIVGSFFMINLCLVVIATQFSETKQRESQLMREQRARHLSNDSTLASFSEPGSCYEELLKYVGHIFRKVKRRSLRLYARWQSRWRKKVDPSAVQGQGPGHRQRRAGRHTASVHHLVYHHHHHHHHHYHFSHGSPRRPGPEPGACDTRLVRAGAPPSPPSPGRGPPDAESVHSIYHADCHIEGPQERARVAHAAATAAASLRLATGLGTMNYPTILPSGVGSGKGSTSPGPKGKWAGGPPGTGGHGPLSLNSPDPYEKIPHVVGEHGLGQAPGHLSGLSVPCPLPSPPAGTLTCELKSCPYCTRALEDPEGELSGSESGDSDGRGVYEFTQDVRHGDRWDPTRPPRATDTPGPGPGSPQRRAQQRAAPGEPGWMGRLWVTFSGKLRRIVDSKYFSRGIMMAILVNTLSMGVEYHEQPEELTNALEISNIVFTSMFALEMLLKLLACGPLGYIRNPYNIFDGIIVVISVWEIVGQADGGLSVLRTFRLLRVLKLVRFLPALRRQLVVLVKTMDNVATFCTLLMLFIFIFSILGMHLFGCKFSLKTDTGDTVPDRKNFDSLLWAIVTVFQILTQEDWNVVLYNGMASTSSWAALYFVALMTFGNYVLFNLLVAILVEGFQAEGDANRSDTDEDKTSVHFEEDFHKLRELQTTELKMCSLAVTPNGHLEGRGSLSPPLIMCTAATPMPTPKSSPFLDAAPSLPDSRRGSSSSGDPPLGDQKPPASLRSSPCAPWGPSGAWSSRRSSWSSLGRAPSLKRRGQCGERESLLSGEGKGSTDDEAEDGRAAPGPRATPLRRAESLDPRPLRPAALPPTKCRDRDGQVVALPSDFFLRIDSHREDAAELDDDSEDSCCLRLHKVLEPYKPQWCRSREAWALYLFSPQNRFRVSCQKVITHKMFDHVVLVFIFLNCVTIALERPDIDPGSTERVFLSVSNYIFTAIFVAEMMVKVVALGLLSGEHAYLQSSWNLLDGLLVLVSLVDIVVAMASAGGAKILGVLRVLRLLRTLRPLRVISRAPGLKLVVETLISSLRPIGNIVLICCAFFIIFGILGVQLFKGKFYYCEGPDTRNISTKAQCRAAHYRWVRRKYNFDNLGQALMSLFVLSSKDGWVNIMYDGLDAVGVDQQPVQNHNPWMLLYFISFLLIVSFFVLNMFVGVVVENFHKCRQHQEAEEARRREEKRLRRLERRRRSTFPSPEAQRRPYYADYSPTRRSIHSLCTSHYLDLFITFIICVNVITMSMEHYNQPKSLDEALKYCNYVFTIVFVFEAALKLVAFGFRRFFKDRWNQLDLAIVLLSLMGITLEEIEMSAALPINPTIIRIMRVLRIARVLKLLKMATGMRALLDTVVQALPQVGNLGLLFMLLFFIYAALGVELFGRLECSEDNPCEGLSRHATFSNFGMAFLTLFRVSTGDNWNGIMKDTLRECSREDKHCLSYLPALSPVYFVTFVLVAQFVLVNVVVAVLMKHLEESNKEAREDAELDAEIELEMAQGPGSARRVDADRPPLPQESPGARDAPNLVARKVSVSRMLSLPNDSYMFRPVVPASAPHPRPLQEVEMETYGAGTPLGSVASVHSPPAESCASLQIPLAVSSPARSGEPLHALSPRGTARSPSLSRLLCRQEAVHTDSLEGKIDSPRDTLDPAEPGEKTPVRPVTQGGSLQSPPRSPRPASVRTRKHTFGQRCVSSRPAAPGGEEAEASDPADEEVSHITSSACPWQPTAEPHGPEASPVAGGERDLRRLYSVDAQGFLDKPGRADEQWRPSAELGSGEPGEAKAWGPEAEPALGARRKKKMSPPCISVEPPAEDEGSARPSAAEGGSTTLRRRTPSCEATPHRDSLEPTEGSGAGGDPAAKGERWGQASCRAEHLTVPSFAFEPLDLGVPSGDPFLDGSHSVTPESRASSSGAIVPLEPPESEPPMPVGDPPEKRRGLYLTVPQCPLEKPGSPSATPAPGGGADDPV
# CYP2C9 act = CYP2C9 (human) activation. 96,000 tested, 1.4% active. recombinant CYP2C9, luciferin-H conversion, luminescence; active compounds read high; factor 1 = untreated enzyme, 0 = blocked. P11712. activation factor at 5 µM;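 active means activation factor of 2 or more for CYP2C9 at a 5 µM dose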;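 further: 0 = sulfaphenazole-blocked wells and 1 = vehicle-only wells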
# CYP2C9 inhib = blocks human cytochrome P450 2C9; P11712; CYP2C9 Supersomes, luciferin-H conversion, luminescence; inhibition, % at 5 µM; 96,000 tested, 20% active;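 active means blocking of liver enzyme CYP2C9 beyond about 50% at 5 µM, limit read from the data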
# * hit, by the source's call; . = not tested or not shown.
SMILES,CYP2C19 inh,CYP2C19 act,Cav32 inh,CYP2C9 act,CYP2C9 inhib
CCOC(=O)Cc1csc(SCc2nc3ccccc3c(=O)[nH]2)n1,45.0,0.6,-0.416,0.3,73.0*
COc1ccc(OC)c(CNc2ccc(F)c(Cl)c2)c1,29.6,0.7,-1.47,0.4,58.4*
CCOC(=O)c1[nH]c2c(c1C)C(=O)CC(c1ccco1)C2 (stereo not drawn),18.6,0.8,-1.99,0.4,59.8*
c1ccc(Oc2cccc(CN3CCOCC3)c2)cc1,77.1*,0.2,-0.0148,0.8,16.1
Cc1ccc(S(=O)(=O)Nc2nncs2)cc1,-0.1,1,0.901,0.7,26.9
Cc1ccc(C)c2c1[nH]c1ccc([N+](=O)[O-])cc12,78.0*,0.2,-0.482,0.4,60.8*
COc1ccc(N(CC(=O)NCc2ccco2)S(C)(=O)=O)cc1,46.3,0.5,0.425,0.8,18.8
COc1ccc(C(C)C)cc1S(=O)(=O)n1cnc(C)c1,5.5,0.9,-2.74,1,-0.7
C=CCn1c(SCC(=O)NCc2ccccc2)nnc1-c1ccccc1O,71.3*,0.3,0.303,0.3,73.6*
CCOC(=O)C1=C(c2ccccc2)Nc2ncnn2C1c1cccc(OC)c1OC (stereo not drawn),44.4,0.6,3.38*,0.6,39.9
CC(c1ccco1)N(C(=O)c1ccc(C#N)cc1)c1ccccn1 (stereo not drawn),18.9,0.8,1.89,0.9,6.9
O=C(CN1C(=O)c2ccccc2S1(=O)=O)Nc1cccnc1,.,.,-0.0566,.,.
COc1ccccc1NC(=O)NCc1ccc2c(c1)OCO2,53.6*,0.5,0.134,1.1,-6.5
CCOC(=O)C(CC)(CC)C(=O)/C=C/c1ccc(Br)cc1,13.5,0.9,0.757,0.8,19.6
CCOC(=O)c1cnn(-c2ccccc2)c1NC(=O)CSc1nnc(-c2cccs2)n1CC,7.9,0.9,1.37,1.1,-8.3
CCCCc1[nH]c(=O)c(C#N)c2c1CSC(C)(C)C2,63.4*,0.4,1.57,0.6,36.7
COc1cccc(-n2c(SCC(=O)Nc3nccs3)nnc2-c2ccoc2C)c1,.,.,-3.97*,.,.
CCCc1cc(=O)n2c(nc3ccccc32)[nH]1,-2.4,1,0.609,0.6,37.0
CCOc1ccc(C(=O)C2CCN(CC(=O)Nc3ccccc3N3CCOCC3)CC2)cc1,99.1*,0,-1.34,0,96.3*
c1ccc2c(c1)ccc1nnc(SCc3ccc4c(c3)OCO4)n12,47.9,0.5,-0.26,0.6,35.8
CCCC(=O)N(Cc1cc2ccccc2[nH]c1=O)c1ccccc1OC,64.8*,0.4,-0.335,0.1,86.9*
CC(C)(C)c1ccc(CSc2nnc(-c3ccccn3)n2Cc2ccco2)cc1,73.3*,0.3,.,0.1,92.6*
O=C(NCc1ccc2c(c1)OCO2)c1cnc2n(c1=O)CCS2,23.9,0.8,.,1.1,-14.2
Cc1ccc(SC/C(O)=C(\C#N)c2nc3ccccc3n2C)cc1,30.3,0.7,-0.414,0.5,50.0*
CCNc1nc(NCc2ccccc2)nc(Oc2ccc(=O)[nH]n2)n1,.,.,0.263,.,.
SMILES,CYP2C19 inh,CYP2C19 act,Cav32 inh,CYP2C9 act,CYP2C9 inhib
O=C1c2cc(F)ccc2OC2(CCNCC2)C12CC(c1ccccc1)=NO2 (stereo not drawn),.,.,0.588,.,.
CC(C)(C)c1ccc(COn2c(=O)c(-c3ccco3)[n+]([O-])c3ccccc32)cc1,6.5,0.9,0.0206,1.1,-8.2
O=C(Nc1ccc(S(=O)(=O)N2CCc3ccccc32)cc1)c1ccc2c(c1)OCO2,19.0,0.8,-2.33,0.6,40.2
COC(=O)Cn1c(=O)cnc2ccccc21,-5.2,1.1,0.199,1.1,-12.7
COc1ccc(CNc2oc(COc3ccccc3)nc2C#N)cc1,52.7*,0.5,.,0.3,66.3*
O=C(CCC(=O)NNC(=O)Nc1ccc(Cl)cc1)NCc1ccccc1,2.8,1,0.265,0.9,11.3
O=C(CSc1nc2c(sc3ccccc32)c(=O)n1Cc1ccccc1)NCC1CCCO1 (stereo not drawn),10.0,0.9,-0.0518,0.9,11.0
Cc1[nH]n(-c2ccccc2)c(=O)c1-c1ccc(Cl)cc1,2.7,1,-0.0319,0.5,45.4
O=C1OCCN1c1c(-c2ccccc2)c(N2CCOCC2)nc2ccccc12,.,.,-0.444,.,.
COc1cccc(-n2c(SCC(=O)NCCC3=CCCCC3)nc3n[nH]c(C)c3c2=N)c1,47.5,0.5,-1.6,0.7,27.1
